# PubChem BioAssay (NCATS)
# Several values for one entry are separate records, joined by “and”; a condition that tells them apart may be missing. Identical values can stand only once. Results filed as inconclusive are left out. Where a call stands in place of a potency, no number is given. Activity calls are given as the source filed them. Unless noted, calls follow the shape of the dose curve; as a rule, active = well fitted curve in the direction sought with a large enough effect; inconclusive = small, poorly fitted or top-dose-only effect, or another doubt; inactive = no such curve, though single readings can be large; an effect the other way counts as inactive or inconclusive.
# What was measured:
# [1] = Cell Viability - Hek293 (AID 427;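 active = compounds whose dose-response curve shows a full or clear partial loss of cell viability, called from curve shape rather than a numeric limit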;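 also: potency is read from the fitted curve at half-maximal effect; cells exposed to compound for 40 hours at 37 °C before reading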); settings: qHTS
# Outline: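 AC50 values derive from Hill-modelled concentration-response of ATP-based luminescence, normalized between DMSO-only and 100 uM tamoxifen controls. Cells were exposed in complete culture medium for 40 hr at 37 °C before detection.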
# [2] = Cell Viability - SK-N-SH (AID 435; calls by dose curve;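 also: potency is read from the fitted curve at half-maximal effect; compound exposure lasted 40 h at 37 °C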); settings: SK-N-SH neuroblastoma cell viability qHTS
# Outline: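 Cells seeded at 1500 per well and incubated 5 hr at 37 °C. Compound added, then 40 hr at 37 °C. CellTiter-Glo added, 20 min at room temperature, luminescence read.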
# [3] = Cell Viability - SH-SY5Y (AID 544); settings: SH-SY5Y neuroblastoma cell viability; viability change, negative = cytotoxic: at 92.2 µM (top of the series); also: nearly all actives have a fitted effect of over 55% in size; also: potency is read from the fitted curve at half-maximal effect
# Outline: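 SH-SY5Y human neuroblastoma cells (1500/well) incubated 5 h, then compound-treated 40 h at 37 °C in complete medium. Viability read as intracellular ATP by CellTiter-Glo luminescence after 20 min; AC50 from Hill-equation fits of qHTS concentration-response.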
# [4] = Cell Viability - LYMP2-015 (AID 971); settings: LYMP2-015 lymphoblastoid cell viability; series mostly up to 92.2 µM; also: nearly all actives have a fitted effect of over 55% in size; also: potency is read from the fitted curve at half-maximal effect
# Outline: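 LYMP2-015 human lymphoblastoid cells (2500/well) in complete medium, compound-treated 24 h at 37 C; viability read as cellular ATP by CellTiter-Glo luminescence after 30 min at room temperature. AC50 from Hill-equation fits of qHTS concentration-response data.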
# [5] = Cell Viability - LYMP2-010 (AID 981); settings: LYMP2-010 lymphoblastoid cell viability, qHTS; series mostly up to 92.2 µM;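 also: cells exposed to compound for 24 hours at 37 °C; nearly all actives have a fitted effect of over 55% in size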; also: potency is read from the fitted curve at half-maximal effect
# Outline: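 Human lymphoblastoid LYMP2-010 cells (2500/well) treated 24 h at 37 C in complete medium; viability read as intracellular ATP by CellTiter-Glo luminescence. AC50 from Hill fits of concentration-response data; tetraoctylammonium bromide positive control.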
# [6] = qHTS assay for small molecule agonists of retinoid X receptor alpha signaling (AID 588544); settings: HEK293T RXRa-UAS-bla, beta-lactamase reporter, 18 h; 530 nm emission
# [7] = biological target: Thyroid hormone receptor beta (Homo sapiens) (UniProt P10828); assay: qHTS assay for small molecule agonists of thyroid hormone receptor beta signaling (AID 588545; calls by dose curve); settings: TR-UAS-bla GripTite HEK 293, beta-lactamase ratio, agonist mode, 18 h; series mostly up to 76.7 µM
# Outline: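 HEK 293 TR-UAS-bla; agonist mode; 18 hrs, 37 C; CCF4, ex 405/em 460 and 530 nm; norm. T3 10 nM = 100%, DMSO = 0%; Hill fit → EC50, efficacy.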
# [8] = qHTS assay for small molecule activators of the p53 signaling pathway (AID 651743; active = well fitted activation curve with a large enough effect in the signal ratio, not every such curve was filed as active; the % refers to the signal ratio); settings: HCT-116 p53RE-bla, beta-lactamase FRET ratio, 16 h; activation: stronger effect = higher value
# Outline: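 Cell-based beta-lactamase reporter (p53 response elements, HCT-116 background). After a 5-hour preincubation, cells received compound for 16 hours at 37 C; substrate development ran 2 hours at room temperature.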
# [9] = biological target: Nuclear receptor ROR-gamma (Homo sapiens) (UniProt P51449); assay: qHTS assay for small molecule antagonists of the retinoid-related orphan receptor gamma (ROR-gamma) signaling pathway (AID 651802); settings: ROR-gamma antagonist cell reporter assay; series mostly up to 92.2 µM; also: nearly all actives have a fitted effect of over 60% in size; also: potency is read from the fitted curve at half-maximal effect
# Outline: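 CHO cells with TET-inducible ROR-gamma and RORE-luciferase reporter, dosed then doxycycline-induced. After 16 h at 37C, One-Glo luminescence read; decreased signal indicates antagonism.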
# [10] = biological target: Cytochrome P450 3A4 (Homo sapiens) (UniProt P08684); assay: qHTS Assay for Inhibitors and Substrates of Cytochrome P450 3A4 (AID 884); settings: recombinant CYP3A4, Luciferin-PPXE luminescence; series mostly up to 57.1 µM; also: nearly all actives have a fitted effect of over 50% in size; also: potency is read from the fitted curve at half-maximal effect
# Outline: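 20 nM human CYP3A4 with 25 uM Luciferin-PPXE (at KM) in 200 mM KPO4, preincubated 10 min with compound; NADPH regeneration started a 60 min RT reaction. Luciferin detected by luminescence, normalized to 57 uM ketoconazole as full inhibition.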
# [11] = MultiTox-Fluor Cytotoxicity Assay - LYMP1-002 - Dead Cells (AID 960); settings: LYMP1-002 lymphoblastoid cells, dead-cell protease fluorescence; series mostly up to 46.1 µM; also: nearly all actives have a fitted effect of over 60% in size; also: potency is read from the fitted curve at half-maximal effect
# Outline: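 Human lymphoblastoid LYMP1-002 cells, 2500/well, treated 16 h at 37 C; dead-cell protease cleavage of bis-AAF-R110 read by fluorescence (485/520); normalized to DMSO and 15 uM tetraoctylammonium bromide; AC50 from Hill fit.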
# [12] = biological target: Vitamin D3 receptor (Homo sapiens) (UniProt P11473); assay: qHTS assay for small molecule agonists of vitamin D receptor signaling (AID 588543; calls by dose curve); settings: HEK293T VDR-UAS-bla, beta-lactamase ratio, 16 h; series mostly up to 76.8 µM
# Outline: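 qHTS in agonist mode: compound titrations stimulate a VDR-driven β-lactamase reporter in HEK293T cells over 16 h at 37 °C. Response normalized to 50 nM 1α,25-dihydroxyvitamin D3 = 100%, DMSO = 0%; Hill fitting gives EC50 and maximal response.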
# [13] = biological target: Voltage-gated inwardly rectifying potassium channel KCNH2 (Homo sapiens) (UniProt Q12809); assay: qHTS Assay for Small Molecule Inhibitors of the Human hERG Channel Activity (AID 588834); settings: U2OS BacMam hERG, FluxOR thallium flux fluorescence; series mostly up to 92.2 µM;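 also: lower thallium flux fluorescence means stronger hERG block; nearly all actives have a fitted effect of over 50% in size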; also: potency is read from the fitted curve at half-maximal effect
# Outline: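 Measured: FluxOR fluorescence after thallium stimulation in U2OS cells transduced with hERG by baculovirus. Compounds pre-incubated around 10 min; medium Opti-MEM with 2% FCS. AC50 from Hill equation.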
# [14] = qHTS assay for small molecule disruptors of the mitochondrial membrane potential - 1 hr assay (AID 651754; calls by dose curve; also: nearly all actives have a fitted effect of over 35% in size; also: potency is read from the fitted curve at half-maximal effect); settings: series mostly up to 92.2 µM
# Outline: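 HepG2 cells, attached overnight, were exposed to compound for 1 hr at 37C, then stained 30 min with a potentiometric dye. Ratio of red aggregate (590nm) to green monomer (535nm) fluorescence reports membrane potential; collapse shifts signal toward green.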
# [15] = qHTS assay for small molecule antagonists of the retinoid-related orphan receptor gamma (ROR-gamma) signaling pathway - cell viability counter screen (AID 720652; active = well fitted curve in the direction sought with a large enough effect in the repeat runs; an effect the other way counts as inactive or inconclusive;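 also: compound exposure lasted 16 hr before ATP read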); settings: RORgamma reporter cell line viability counter screen; series mostly up to 92.2 µM
# Outline: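 CHO cells carrying TET-inducible ROR and RORE-luciferase reporter, plated 5 hr, then dosed with compound plus doxycycline. After 16 hr at 37 C, viability read as intracellular ATP by CellTiter-Glo luminescence.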
# [16] = qHTS assay for small molecule activators of the human pregnane X receptor (PXR) signaling pathway (AID 720659; call rule not given here); settings: DPX-2 HepG2 CYP3A4-luciferase, 24 h; series mostly up to 92.3 µM
# [17] = Cell Viability - Jurkat (AID 426;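 active = dose-dependent loss of cell ATP signal giving a full or clear fitted curve, ranked by lower potency value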;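 also: potency is read from the fitted curve at half-maximal effect; cells exposed to compound for 40 hours at 37 °C before ATP read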); settings: qHTS
# Outline: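 Jurkat (Clone E6-1) cells, 5000/well in complete medium, exposed to compounds for 40 hr at 37C; intracellular ATP measured by CellTiter-Glo luminescence after 20 min at room temperature. AC50 from Hill fits.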
# [18] = biological target: Glucocorticoid receptor (Homo sapiens) (UniProt P04150); assay: qHTS assay for small molecule agonists of glucocorticoid receptor signaling (AID 588532; active = well fitted curve in the direction sought with a large enough effect in the signal ratio, with a control signal flat; the % refers to the signal ratio); settings: HeLa MMTV-bla, beta-lactamase ratio, agonist, 18 h; stronger effect = higher value; percent of dexamethasone control, DMSO zero
# Outline: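 Stimulation of a glucocorticoid response element-driven beta-lactamase gene was measured in HeLa cells. Responses were scaled between DMSO basal and 0.1 uM dexamethasone, then fitted for half-maximal stimulation.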
# [19] = qHTS assay for small molecule activators of the nuclear factor-kappa B (NF-kB) signaling pathway (AID 651749; active = well fitted activation curve with a large enough effect in the signal ratio; the % refers to the signal ratio); settings: NF-kB-bla ME-180 cells, beta-lactamase FRET ratio, 16 h; stronger effect = higher value
# Outline: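 Screening used 2,000 ME-180 reporter cells per well exposed to pinned compound (23 nL) or DMSO; after 16 hr at 37C, beta-lactamase expression under NF-kB control was assessed through FRET.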
# [20] = qHTS assay for small molecule agonists of the antioxidant response element (ARE) signaling pathway measured by Nrf2-dependant transcriptional activity (AID 720636; active = well fitted curve in the direction sought with a large enough effect in the repeat runs; an effect the other way counts as inactive or inconclusive; also: potency is read from the fitted curve at half-maximal effect;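 as to activation: HepG2 cells with an ARE-driven luciferase reporter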); settings: ARE-luc HepG2, Nrf2 luciferase reporter, 16 h; series mostly up to 92.4 µM
# Outline: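 Cells: ARE-luc HepG2 with Nrf2-responsive luciferase. Medium contained 1% dialyzed FBS. Compound exposure lasted 16 hr at 37 C and 5% CO2, followed by ONE-Glo luciferase detection.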
# Vitamin D3 receptor (Homo sapiens), sequence (P11473 whole entry, looked up): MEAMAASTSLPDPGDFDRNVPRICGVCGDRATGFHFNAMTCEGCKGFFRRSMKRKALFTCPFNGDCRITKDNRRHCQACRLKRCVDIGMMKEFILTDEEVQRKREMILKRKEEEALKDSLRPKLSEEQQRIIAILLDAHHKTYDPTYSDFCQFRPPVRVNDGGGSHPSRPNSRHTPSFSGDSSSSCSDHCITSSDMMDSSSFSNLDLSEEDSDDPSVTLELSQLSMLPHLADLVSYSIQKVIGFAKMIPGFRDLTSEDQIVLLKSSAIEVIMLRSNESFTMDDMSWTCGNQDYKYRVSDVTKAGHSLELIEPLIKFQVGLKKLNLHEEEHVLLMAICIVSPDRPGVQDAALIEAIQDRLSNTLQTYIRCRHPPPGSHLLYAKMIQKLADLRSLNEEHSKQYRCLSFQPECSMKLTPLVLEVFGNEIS
# Nuclear receptor ROR-gamma (Homo sapiens), sequence (P51449 whole entry, looked up): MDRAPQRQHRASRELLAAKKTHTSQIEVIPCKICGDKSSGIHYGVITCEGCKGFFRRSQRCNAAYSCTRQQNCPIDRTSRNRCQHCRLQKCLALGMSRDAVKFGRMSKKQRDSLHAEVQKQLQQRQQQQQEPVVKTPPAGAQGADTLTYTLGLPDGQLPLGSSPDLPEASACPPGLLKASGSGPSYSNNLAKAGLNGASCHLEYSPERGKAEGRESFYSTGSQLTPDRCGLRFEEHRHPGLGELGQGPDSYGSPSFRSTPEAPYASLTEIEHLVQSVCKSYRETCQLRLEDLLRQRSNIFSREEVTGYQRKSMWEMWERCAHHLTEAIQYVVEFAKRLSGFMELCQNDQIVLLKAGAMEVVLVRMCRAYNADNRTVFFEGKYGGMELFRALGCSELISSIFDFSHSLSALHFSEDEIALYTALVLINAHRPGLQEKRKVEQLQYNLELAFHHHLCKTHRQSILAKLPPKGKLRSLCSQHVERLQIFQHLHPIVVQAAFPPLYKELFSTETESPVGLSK
# Thyroid hormone receptor beta (Homo sapiens), sequence (P10828 whole entry, looked up): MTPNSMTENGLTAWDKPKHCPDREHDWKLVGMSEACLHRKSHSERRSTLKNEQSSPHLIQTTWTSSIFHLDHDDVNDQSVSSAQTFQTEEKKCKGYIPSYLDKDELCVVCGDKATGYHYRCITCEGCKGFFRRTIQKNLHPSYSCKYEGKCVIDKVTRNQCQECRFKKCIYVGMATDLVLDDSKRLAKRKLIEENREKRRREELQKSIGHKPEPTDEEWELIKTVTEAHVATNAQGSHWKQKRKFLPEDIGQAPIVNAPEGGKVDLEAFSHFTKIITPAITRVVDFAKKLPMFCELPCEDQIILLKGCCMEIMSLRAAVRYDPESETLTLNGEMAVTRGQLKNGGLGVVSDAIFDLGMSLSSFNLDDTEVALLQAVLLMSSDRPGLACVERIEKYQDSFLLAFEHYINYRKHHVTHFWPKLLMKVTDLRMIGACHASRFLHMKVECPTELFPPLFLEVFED
# Voltage-gated inwardly rectifying potassium channel KCNH2 (Homo sapiens), sequence (Q12809 whole entry, looked up): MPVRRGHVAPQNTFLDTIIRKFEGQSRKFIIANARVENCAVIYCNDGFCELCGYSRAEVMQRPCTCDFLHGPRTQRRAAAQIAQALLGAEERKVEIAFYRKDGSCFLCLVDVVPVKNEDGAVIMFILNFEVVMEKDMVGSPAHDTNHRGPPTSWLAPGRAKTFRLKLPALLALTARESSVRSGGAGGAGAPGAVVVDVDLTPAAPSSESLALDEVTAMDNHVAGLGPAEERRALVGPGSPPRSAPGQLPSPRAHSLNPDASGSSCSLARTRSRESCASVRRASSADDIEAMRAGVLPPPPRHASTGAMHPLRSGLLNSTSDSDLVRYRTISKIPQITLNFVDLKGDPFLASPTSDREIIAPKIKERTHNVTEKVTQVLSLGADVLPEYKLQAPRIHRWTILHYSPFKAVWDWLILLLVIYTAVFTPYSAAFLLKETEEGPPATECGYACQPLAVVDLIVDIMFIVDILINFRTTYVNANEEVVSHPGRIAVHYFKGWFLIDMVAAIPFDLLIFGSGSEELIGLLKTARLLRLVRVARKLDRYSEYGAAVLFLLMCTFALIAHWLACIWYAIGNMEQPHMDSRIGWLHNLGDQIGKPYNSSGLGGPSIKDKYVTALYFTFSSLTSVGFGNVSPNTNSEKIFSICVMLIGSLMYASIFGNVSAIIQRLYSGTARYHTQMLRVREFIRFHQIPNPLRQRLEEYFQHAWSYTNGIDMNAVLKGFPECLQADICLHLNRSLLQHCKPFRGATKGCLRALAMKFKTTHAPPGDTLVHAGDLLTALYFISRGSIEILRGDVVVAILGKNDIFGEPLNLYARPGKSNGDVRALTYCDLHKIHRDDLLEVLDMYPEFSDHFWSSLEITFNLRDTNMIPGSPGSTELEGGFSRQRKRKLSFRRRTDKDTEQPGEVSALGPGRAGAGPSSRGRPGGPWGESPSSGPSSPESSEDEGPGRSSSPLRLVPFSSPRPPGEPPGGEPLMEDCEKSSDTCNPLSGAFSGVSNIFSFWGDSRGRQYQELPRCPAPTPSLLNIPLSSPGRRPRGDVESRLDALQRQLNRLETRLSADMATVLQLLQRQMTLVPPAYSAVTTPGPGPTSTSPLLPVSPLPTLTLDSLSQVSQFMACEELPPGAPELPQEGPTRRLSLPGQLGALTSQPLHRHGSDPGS
# Glucocorticoid receptor (Homo sapiens), sequence (P04150 whole entry, looked up): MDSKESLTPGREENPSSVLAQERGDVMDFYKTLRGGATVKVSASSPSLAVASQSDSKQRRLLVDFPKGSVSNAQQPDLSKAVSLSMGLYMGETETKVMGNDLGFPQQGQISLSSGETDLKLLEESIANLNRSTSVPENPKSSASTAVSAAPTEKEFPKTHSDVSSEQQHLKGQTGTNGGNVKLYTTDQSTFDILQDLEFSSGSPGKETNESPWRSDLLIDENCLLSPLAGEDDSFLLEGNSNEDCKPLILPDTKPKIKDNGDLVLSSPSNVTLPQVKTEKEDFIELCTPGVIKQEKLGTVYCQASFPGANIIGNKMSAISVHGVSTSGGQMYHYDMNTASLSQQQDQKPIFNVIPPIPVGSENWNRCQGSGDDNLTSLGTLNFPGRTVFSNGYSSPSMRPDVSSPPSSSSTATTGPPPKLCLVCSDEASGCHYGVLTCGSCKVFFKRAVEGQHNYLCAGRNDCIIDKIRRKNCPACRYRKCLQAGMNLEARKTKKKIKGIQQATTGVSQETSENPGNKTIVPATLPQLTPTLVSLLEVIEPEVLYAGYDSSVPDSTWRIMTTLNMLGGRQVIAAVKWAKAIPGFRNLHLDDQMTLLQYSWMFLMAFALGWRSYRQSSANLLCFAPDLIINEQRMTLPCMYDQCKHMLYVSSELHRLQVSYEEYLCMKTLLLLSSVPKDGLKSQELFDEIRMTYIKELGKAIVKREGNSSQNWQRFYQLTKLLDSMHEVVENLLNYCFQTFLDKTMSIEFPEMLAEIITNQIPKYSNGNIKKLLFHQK
# Cytochrome P450 3A4 (Homo sapiens), sequence (P08684 whole entry, looked up): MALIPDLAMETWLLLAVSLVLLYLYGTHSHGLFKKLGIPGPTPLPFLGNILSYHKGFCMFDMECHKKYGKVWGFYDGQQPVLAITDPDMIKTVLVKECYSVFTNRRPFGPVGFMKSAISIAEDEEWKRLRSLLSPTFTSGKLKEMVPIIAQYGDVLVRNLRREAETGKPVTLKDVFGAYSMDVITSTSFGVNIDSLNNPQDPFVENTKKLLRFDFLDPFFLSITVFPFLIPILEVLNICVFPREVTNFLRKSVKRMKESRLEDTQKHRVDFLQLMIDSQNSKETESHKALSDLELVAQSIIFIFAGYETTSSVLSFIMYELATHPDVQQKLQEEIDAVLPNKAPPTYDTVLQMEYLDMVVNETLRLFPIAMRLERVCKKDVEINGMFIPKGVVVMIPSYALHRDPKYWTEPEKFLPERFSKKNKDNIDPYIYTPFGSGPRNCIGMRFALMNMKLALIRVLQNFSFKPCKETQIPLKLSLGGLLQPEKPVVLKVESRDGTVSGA
smiles,measurement,setting,value
c1ccc(Nc2cccc3ccccc23)cc1,Potency,[1],> 92 µM (inactive)
same,Potency,[2],> 92 µM (inactive)
same,Potency,[3],inactive
same,Potency,[4],inactive
same,Potency,[5],inactive
same,max response,[6],-7.08% and 4.25%
same,Potency,[7],inactive
same,activation,[8],-1.55% (inactive) and -1.95% (inactive)
same,Potency,[9],inactive
Nc1ccc(N)c(Cl)c1,"viability change, negative = cytotoxic",[3],-99% (active)
same,Potency,[10],10 µM (active)
same,Potency,[11],inactive
same,Potency,[12],inactive
same,max response,[6],15.5%
same,Potency,[7],inactive
same,Potency,[13],inactive
same,activation,[8],1.03% (inactive)
same,Potency,[14],7.5 µM (active)
same,Potency,[9],inactive
same,Potency,[15],inactive
same,outcome,[16],inactive
S=C(NC1CCCCC1)NC1CCCCC1,Potency,[17],> 92 µM (inactive)
same,Potency,[3],inactive
same,Potency,[11],inactive
same,Potency,[4],inactive
same,Potency,[5],inactive
same,activation,[18],9% (inactive)
same,Potency,[12],inactive
same,max response,[6],7.4%
same,Potency,[7],inactive
same,Potency,[13],inactive
same,activation,[19],-0.887% (inactive)
same,Potency,[9],inactive
same,Potency,[20],inactive
same,Potency,[15],inactive
Oc1cc2c(cc1O)[C@H]1c3ccc(O)c(O)c3OC[C@@]1(O)C2,Potency,[17],35.9 µM (active)
same,"viability change, negative = cytotoxic",[3],-82.8% (active)
same,Potency,[11],inactive
same,Potency,[4],25.1 µM (active)
same,Potency,[5],39.8 µM (active)
same,activation,[18],0.204% (inactive)
same,max response,[6],5.74%
same,Potency,[7],inactive
same,activation,[19],-1.98% (inactive)
same,Potency,[14],inactive
same,Potency,[9],11.9 µM (active)
same,Potency,[15],inactive
same,outcome,[16],inactive
CN(C)c1ccc(C(=N)c2ccc(N(C)C)cc2)cc1,Potency,[3],10 µM (active)
same,Potency,[11],15.8 µM (active)
same,activation,[18],2.53% (inactive)
same,Potency,[12],inactive
same,Potency,[7],inactive
same,Potency,[13],15.8 µM (active)
same,activation,[8],11.1% (inactive)
same,activation,[19],3.33% (inactive)
same,Potency,[9],5.31 µM (active)
Cc1c(C(=O)O)c(O)cc2c1C(=O)c1c(O)c([C@H]3O[C@H](CO)[C@@H](O)[C@H](O)[C@H]3O)c(O)c(O)c1C2=O,Potency,[2],38.2 µM (active)
same,Potency,[11],inactive
same,activation,[18],-7.96% (inactive)
same,Potency,[12],inactive
same,max response,[6],-6.4%
same,Potency,[7],inactive
same,activation,[8],0.0222% (inactive)
same,Potency,[14],inactive
same,Potency,[9],26.6 µM (active)
same,Potency,[20],inactive
same,outcome,[16],inactive
Cc1ccc(O)c(N)c1,Potency,[1],> 92 µM (inactive)
same,Potency,[3],20 µM (active)
same,Potency,[10],inactive
same,Potency,[11],inactive
same,Potency,[5],39.8 µM (active)
same,activation,[18],4.97% (inactive)
same,max response,[6],23.6%
same,Potency,[7],inactive
same,Potency,[13],inactive
same,activation,[8],2.36% (inactive)
same,Potency,[14],29.8 µM (active)
same,Potency,[20],42.2 µM (active)
same,Potency,[15],inactive
CC(=O)CC(=O)Nc1ccccc1,Potency,[1],> 92 µM (inactive)
same,Potency,[2],> 92 µM (inactive)
same,Potency,[3],inactive
same,Potency,[10],inactive
same,Potency,[11],inactive
same,Potency,[4],inactive
same,activation,[18],-8.89% (inactive)
same,Potency,[12],inactive
same,max response,[6],6.79% and 6.65%
same,Potency,[7],inactive
same,Potency,[13],inactive
same,activation,[19],-0.0343% (inactive) and 0.349% (inactive)
same,Potency,[14],inactive
same,Potency,[20],inactive
same,Potency,[15],inactive
same,outcome,[16],inactive
CC/C=C/C/C=C/C/C=C/CCCCCCCC(=O)OCC,Potency,[1],> 92 µM (inactive)
same,Potency,[2],> 92 µM (inactive)
same,Potency,[10],10 µM (active)
same,Potency,[4],39.8 µM (active)
same,Potency,[5],25.1 µM (active)
same,activation,[18],-2.85% (inactive)
same,Potency,[7],inactive
same,activation,[19],-1.38% (inactive)
same,Potency,[14],inactive
same,Potency,[9],inactive
same,Potency,[20],66.8 µM (active)
